Laboratory results reported in PubChem BioAssay (NCI).
About 83,000 compounds went through this panel and 20% of them were active in at least one assay; those are over-represented in the sample as a whole.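 How to read the values: 0–100, growth inhibition (40 = 60% inhibited); 0, no net growth; -100 to 0, cell death (-40 = 40% of starting cells died; -100 = all dead).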 A number with no mark means an inactive call. Calls of active or inactive are those of the source. The calls were made as follows: active = growth percent below 10; inactive = the rest.

These compounds were tested on MDA-MB-468 breast (assay: NCI-60 one-dose screen, 48 h (100 = growth as untreated, 0 = no growth, -100 = all killed)). Conditions: 10 µM unless noted.

| SMILES | growth |
| --- | --- |
| O=C(O)/C=C/C(=O)c1ccc(Cl)cc1 | 124% |
| O=C(/C=C/c1ccccc1)n1c(-c2ccc(Cl)cc2)nc2ccccc21 | -6.61% (active) |
| COc1ccc(C2=C(Nc3ccc(C(=O)Nc4ccccc4)cc3)C(=O)N(C)C2=O)cc1 | 88.1% |
| C=C1C(=O)O[C@H]2[C@H]1CC/C(COC(=O)NCCc1ccc(Br)cc1)=C\CC[C@@]1(C)O[C@@H]21 | 4.63% (active) |
| Cc1nc2c(c(=O)[nH]1)OCN(Cc1ccccc1)C2 | 108% |
| COc1cc(-c2nn3c(/C=C4/C(=O)Nc5ccccc54)c(-c4ccc(C)cc4)nc3s2)cc(OC)c1OC | 41% |
| O=C(CCc1nc2sc3c(c2c(=O)[nH]1)CCC3)NCc1cn(-c2ccccc2)nc1-c1ccccc1 | 83.6% |
| COC(=O)[C@H]1Cc2c([nH]c3ccccc23)[C@H](c2ccc3c(c2)OCO3)N1 | 102% |
| CN1C2C=CC(=O)C1C1C(=O)N(c3ccccc3)C(=O)C12 (stereo not given) | 0.669% (active) |
| CC1(C)[C@@H](O[C@@H]2OC[C@@H](O[C@@H]3O[C@H](CO)[C@@H](O)[C@H](O)[C@H]3O[C@@H]3OC[C@@H](O)[C@H](O)[C@H]3O)[C@H](O)[C@H]2O[C@@H]2O[C@H](CO)[C@@H](O)[C@H](O)[C@H]2O)CC[C@]2(C)[C@H]3CC[C@]45OC[C@@]6(CC[C@](C)(C=O)C[C@H]64)[C@H](O)C[C@@]5(C)[C@]3(C)CC[C@@H]12 | -71.2% (active) |
| CCOC(=O)c1nnn(Cc2cc(=O)oc3c2ccc2ccccc23)c1C | 103% |
| Cc1nn(-c2ccccc2)c2ncnc(N/N=C/c3ccccc3)c12 | 84.3% |
| O=S(=O)(NCCNc1nccc(-c2c(-c3cccc(F)c3)nc3occn23)n1)c1ccc(C(F)(F)F)cc1 | 74.7% |
| COc1ccc(-c2cc(-c3cc(OC)c(OC)c(OC)c3)c(C#N)c(=O)n2CCCCC(=O)O)cc1 | 109% |
| Cc1nn(-c2ccc(Cl)cc2)c(=O)n1CCN1CCOCC1 | 90.3% |
| COc1ccc(C(=O)C(CN(C)C)c2ccc(OC)cc2)cc1 (stereo not given) | 14.2% |
| O=C(NNc1nc2cc(F)cc(F)c2n2cccc12)c1ccncn1 | -7.49% (active) |
| O=S(=O)(O)c1ccc2cc(O)ccc2c1 | 101% |
| CC(C)(CNC1CCCCC1)OC(=O)c1ccccc1 | 94.3% |
| Cl/C(=N\Nc1ccccc1)c1ccccc1 | 79% |

| SMILES | growth |
| --- | --- |
| CC(C)/C(=N/O)c1ccccc1 | 105% |
| O=[N+]([O-])C1CC2C=CC1C2 (stereo not given) | 99.5% |
| COc1ccc(CCN2CCC(CN(C)Cc3cnn(-c4ccccc4)c3)CC2)cc1 | 19% |
| O=Nc1c(-c2cccc([N+](=O)[O-])c2)nc2ncccn12 | 17.4% |
| O=C(Nc1cccc(-c2nc(-c3ccc(NC(=O)c4cccnc4)cc3Cl)no2)c1)Nc1ccc(NC(=O)C2CC2)c(C(F)(F)F)c1 | -72.6% (active) |
| COc1ccc(C(=O)NC(=O)Nc2cc3c(cc2F)/C(=C/c2[nH]c(C)c(CCC(=O)O)c2C)C(=O)N3)c(F)c1 | 50.4% |
| O=C(O)/C(=C/c1ccc(O)cc1)c1ccccc1 | 96.9% |
| O=S(=O)(Nc1ncccn1)c1ccc(NC2Nc3nc4ccccc4nc3S2)cc1 (stereo not given) | 95.5% |
| Nc1cccc2c1C(=O)c1cccc(NC(=O)c3ccccc3)c1C2=O | 10.6% |
| O=C(CN1CCOCC1)Nc1ccc(Cn2nnc3c2C(=O)c2nnn(Cc4ccc(NC(=O)CN5CCOCC5)cc4)c2C3=O)cc1 | -61.7% (active) |
| CN1CCN(c2nc3scc(-c4ccccc4)c3c(=O)[nH]2)CC1 | 98.1% |
| O=C1[C@@H]2Cc3c([nH]c4ccccc34)[C@H](c3ccc(Br)cc3)N2C(=O)CN1C1CCN(Cc2c(Cl)cccc2Cl)CC1 | 95.9% |
| Cc1nn(-c2ccccc2)c(Oc2c(Cl)cccc2Cl)c1/C=N/N=c1\sc2ccccc2n1C | 39.7% |
| C=C(C)[C@@H]1CC[C@]2(COCCC#N)CC[C@]3(C)[C@H](CC[C@@H]4[C@@]5(C)Cc6c([nH]c7ccccc67)C(C)(C)[C@@H]5CC[C@]43C)[C@@H]12 | 115% |
| Cc1cc(Nc2ccc(Cl)c(Cl)c2)nc(N)n1 | 54.5% |
| O=C(/C(=N/O)c1ccccc1)c1ccccc1 | 93.1% |
| CCc1ccc(-c2ccc(=O)n(-c3ccc(S(N)(=O)=O)cc3)n2)cc1 | 7.89% (active) |
| CCN1C2=C(SC(=S)C1=C1SC(C(=O)OC)=C(C(=O)OC)S1)SC(=Nc1ccc(OC)cc1)C2=O | -78% (active) |
| CN1CCN(c2ccc(Nc3nc(NCCCNS(=O)(=O)c4ccc(F)cc4)c4sccc4n3)cc2)CC1 | 25.9% |
| c1ccc2cc(-c3n(Cc4ccc5ccccc5n4)c4ccccc4[n+]3Cc3ccc4ccccc4n3)ccc2c1 | -36% (active) |
